Data from ChEMBL document CHEMBL4513216, “Probing the Open Global Health Chemical Diversity Library for Multistage-Active Starting Points for Next-Generation Antimalarials” (ACS Infect Dis, 2020).
Hit rate of the full screen: of about 65,000 compounds, about 2,100 (3.2%) showed an effect of 50% or more. The median lay at about -52%. What follows is part of a selection rich in strong results, with near analogues and random picks from the rest.

These compounds were tested on Plasmodium falciparum (assay: Screen against P. falciparum Asexual Blood Stage (ABS), at 5uM). Settings: tested at 5 uM.
Type: functional, Dd2

Row | Structure (SMILES) | INHIBITION [%]
1 | COc1cc(CNCC(O)c2ccc(F)cc2F)cc2c1OCO2 (configuration not stated) | 85.5
2 | COc1ccc(F)cc1C(=O)C1CCCN(Cc2ccc(C)s2)C1 (configuration not stated) | 17
3 | CC(C)N1CCCC(C(=O)N2CCN(c3nsc4ccccc34)CC2)C1 (configuration not stated) | 70.4
4 | Cc1cccc(CN2C[C@H](OCc3ccccn3)[C@H]3COC[C@H]32)n1 | -21.3
5 | O=C1CSC(c2ccc(F)c(Cl)c2)c2c(n(C3CCOCC3)[nH]c2=O)N1 (configuration not stated) | -35.3
6 | COCCN1CCOCC2(C1)CN(C(=O)c1conc1C)CCO2 (configuration not stated) | -10.5
7 | c1cnc(N2CCC3(CN(CC4CCOC4)C3)C2)nc1 (configuration not stated) | -15.6
8 | c1cncc(-c2noc(CN3CCc4cncnc4C3)n2)c1 | 72.9
9 | O=C1CC[C@H]2[C@@H](CCN2Cc2ccco2)N1 | -46.7
10 | O=C1[C@H]2CN(Cc3ccco3)C[C@H]2CN1c1cncnc1 | -54.3
11 | CS(=O)(=O)CCCNC1(c2cccc(Cl)c2)CCCC1 | 76
12 | CC(C(=O)N1CCCC1)N1CCCN(C(=O)Oc2ccccc2)CC1 (configuration not stated) | -54.8
13 | CC(C)NC(=O)[C@@H]1CC[C@@H]2[C@@H](CCN2Cc2cn(C)c3ccccc23)O1 | 77.6
14 | c1cnc(N2C[C@H]3CCN(Cc4ccncc4)C[C@H]3C2)nc1 | -82.6
15 | CCCn1cc(C(=O)NCCCC(N)=O)c2ccccc21 | -75
16 | COCCn1cc(NC(=O)NC(C)Cc2c(F)cccc2F)cn1 (configuration not stated) | -151
17 | COc1ccc(C2SCC(=O)Nc3ccsc32)cc1 (configuration not stated) | -71.1
18 | O=C([C@H]1CN(Cc2ccncc2)C[C@H]2OCC[C@@H]12)N1CCCCO1 | -89.5
19 | CN1CCN(Cc2ccccc2CNC(=O)c2cc(Br)ccc2F)CC1 | 77.5
20 | CN1CCC(c2cncc(N(C)C)n2)CC1 | -19
21 | Cc1ccccc1CC(=O)N1C[C@@H](O)[C@H](N2CCC(F)(F)CC2)C1 | -76.9
22 | c1cnc2c(c1)CN(C1CCOC1)CCN2CC1CC1 (configuration not stated) | -73.8
23 | CCN(CC)C[C@H]1CN2CC[C@H]1C[C@@H]2CNC(=O)c1ccco1 | -97.7
24 | Fc1cnc(N2CCO[C@H]3CN(CC4CCCCC4)C[C@H]32)nc1 | 34.2
25 | Cc1nnc([C@H]2CC[C@@H]3[C@@H](CCN3Cc3c(C)noc3C)O2)o1 | -1.83
26 | CC(=O)N1CCCC(c2ccc(N3CCN(C)CC3)cn2)C1 (configuration not stated) | -0.837

Row | Structure (SMILES) | INHIBITION [%]
27 | N#CC1(C(=O)NCC2CCC3(CCNCC3)O2)CC1 (configuration not stated) | 22.6
28 | CN1CC[C@H]2OCC[C@@]2(C(=O)NCCc2ccccn2)C1 | 12.7
29 | CN(Cc1nc(C2CC2)no1)C(=O)CN1CC(c2ccccc2)CC1=O (configuration not stated) | -52.4
30 | O=C(Cc1ccccc1)N1CCC2(CCN2Cc2ccc(F)cc2)C1 (configuration not stated) | -12.1
31 | c1cncc(CN2CCC3(COCCN(C4CCOCC4)C3)C2)c1 (configuration not stated) | -42
32 | Nc1cnc(-c2cccc3c2CCNC3)cn1 | -39.4
33 | Cc1cnn(CCNCc2ccccc2OCc2cccnc2)c1 | 71.5
34 | c1cc(CO[C@@H]2CC[C@H]3[C@H]2OCCN3Cc2ccoc2)ccn1 | -169
35 | CCCc1nc(N2CCCN3CCC[C@H]3C2)c2cnn(C)c2n1 | -7.45
36 | Cc1nc(C)c(CC(=O)N2CCCN(CC3CC3)C(C(C)C)C2)c(=O)[nH]1 (configuration not stated) | -23.8
37 | Cc1nnc([C@@H]2C[C@H]3CN(C4CCC4)C[C@H]3O2)[nH]1 | -81.6
38 | CO[C@H]1CCN(Cc2ccccn2)[C@@H]2CN(Cc3ccco3)C[C@H]12 | 67.7
39 | Cc1cnn(CC(C)NCc2cccnc2)c1 (configuration not stated) | -41.2
40 | CO[C@H]1CN(CC2CC2)[C@@H]2CCCO[C@H]12 | 7.3
41 | CN1CCC(N2CCN3C(=O)NC[C@H]3C2)CC1 | -11
42 | COCC(=O)NC(C)Cc1cccc(Cl)c1 (configuration not stated) | -14.8
43 | CN(Cc1ncc(C(C)(C)C)o1)CC1CCCN1c1cccnn1 (configuration not stated) | 80.7
44 | CC(C)Nc1nc2c(c(NC3CC3)n1)CCN(Cc1nccn1C)CC2 | 76.1
45 | Cn1cc(CN2C[C@H]3CCC[C@@]3(COc3cccnc3)C2)cn1 | 17.2
46 | Cc1[nH]c2ccc(CNC3CCN(Cc4ccccn4)CC3)cc2c1C | 93.6
47 | Cc1nc(CC(=O)N2CCN(C(C)c3ccccc3F)CC2)cs1 (configuration not stated) | -60.5
48 | Cc1cccc(OC(C)C(=O)NCC2(N(C)C)CCCC2)c1 (configuration not stated) | 81.4
49 | CCC1(CC)Cc2ccccc2-c2nc(CN(C)C)nc(O)c21 | 74.6
50 | Cc1nnc(N2CCCC3(CN(Cc4cccnc4)CCO3)C2)o1 (configuration not stated) | -77.8
51 | CN(C)CCCN(C)C1CCN(c2cccc(-c3cscn3)c2)CC1 | 81.2
52 | Cn1cc(CN2CC[C@]3(C[C@H](OCc4ccccn4)CO3)C2)cn1 | -37.1

Row | Structure (SMILES) | INHIBITION [%]
53 | O=C(C1CC1)N1CCOC2(CCNCC2)C1 | -22.2
54 | O=C(Nc1cccnc1)[C@@H]1COC[C@H]2CN(C3CCCC3)C[C@H]21 | -20.2
55 | CCc1nc(-c2ccc(NC(=O)N3CCC4(CC3)OCCO4)cc2)no1 | 30.5
56 | COc1ccc(CCN)cc1-c1ccc(O)cc1 | 85.6
57 | CC1CCC2(CC1)NC(=O)c1cc(Br)ccc1-n1nnnc12 (configuration not stated) | -65.8
58 | O=C(N1CCOCC1)N1CCC2(CCNC2)C1 (configuration not stated) | -12.3
59 | O=C1CO[C@@H]2CN(CC3CCOCC3)C[C@H]2N1Cc1ccncc1 | -115
60 | CC(C)N1CCO[C@H]2CN(C(=O)c3ccccn3)C[C@H]21 | -46.1
61 | CCN(CC1CCCN(CCc2cccc(OC)c2)C1)C(=O)CN(C)C (configuration not stated) | 83.3
62 | c1cnc(N2CCCC3(COCCN(CC4CC4)C3)C2)nc1 (configuration not stated) | 37.4
63 | Cn1ccnc1CN1CCCC(CCc2ccc(F)c(F)c2)C1 (configuration not stated) | 74.5
64 | Cc1nc(N2C[C@H]3CC[C@@H](C2)N3)nc2cc(S(C)(=O)=O)ccc12 | -46.7
65 | CC(C)(C)NC(=O)CNc1ccc(C#N)c(C(F)(F)F)c1 | -31.3
66 | CN1CCC2(Cc3ccccc3NC2=O)C1 (configuration not stated) | 8.23
67 | CNC(=O)[C@@H]1C[C@H]2CN(c3ncccn3)C[C@H]2N1C(C)C | -98
68 | CN1CCc2c(CNC(=O)c3nccn3C)cncc2C1 | -77.8
69 | c1cnc(N2CCC3(COCCN(CC4CCOCC4)C3)C2)nc1 (configuration not stated) | -26.6
70 | c1ccc(N2CCCC3(CCN(Cc4cccs4)C3)C2)nc1 (configuration not stated) | 73.4
71 | CNC(=O)[C@@H]1CN(Cc2ccccc2)C[C@H]1C(=O)c1ccc(F)cc1 | -109
72 | O=C(Cc1ccccc1)N1C[C@@H]2OCCN(CC3CCCO3)[C@@H]2C1 (some centres not stated) | -34.5
73 | CC1(C)CN(C(CNC2=NCCN2)c2ccc(Cl)cc2)CCO1 (configuration not stated) | 83
74 | N#Cc1ccc(OC[C@]23COC[C@H]2CN(Cc2ccoc2)C3)nc1 | -15.7
75 | COc1ccc(C[C@H]2CNCC[C@@H]2OCC2CC2)cc1 | 82.2
76 | CN1CCC2(COCc3cnc(-c4ccccc4)nc32)C1 (configuration not stated) | -45
77 | COCCN1CCC2(C1)CN(c1ncccn1)C2 | -85.3
78 | CC(=O)Nc1cccc(-c2ccccc2CCN)c1 | -108

Row | Structure (SMILES) | INHIBITION [%]
79 | Cc1ccc(CN2C[C@@H]3CCCO[C@@H]3[C@H](N(C)Cc3ccco3)C2)s1 | 74.2
80 | Cc1cc(N(C)C)nc(N2CCCC2c2cccnc2)n1 (configuration not stated) | -15.1
81 | CNCC[C@H]1CC(C)(C)Oc2ccc(OCC3CC3)cc21 | 76.1
82 | O=C(Cc1ccsc1)N1C[C@@H]2OCCN(CC3CCCO3)[C@@H]2C1 (some centres not stated) | -85.3
83 | O=C(C1CCCC1)N1CCO[C@@H]2CNC[C@@H]21 | 8.33
84 | NCC(c1cccnc1)N1CCOCC1 (configuration not stated) | -122
85 | CC(c1cn2ncsc2n1)n1cc2[nH]cccc-2c1=O (configuration not stated) | -131
86 | CC(C)(C)n1cc(C(=O)NCCN2CCOCC2)c2cccnc21 | -89.4
87 | CN1CCCC1c1ccc(N2CCOCC2)cn1 (configuration not stated) | -144
88 | O=c1cc(CN2CC[C@@H]3CC[C@H](C2)N3)c2cccc3c2n1CCC3 | -41.1
89 | CC(C)OC(=O)N1C[C@@H]2CC[C@H]1CN(Cc1cccnc1)C2 | -128
90 | Cn1cc(CN2CCC3(CC2)C(=O)Nc2ccccc23)cn1 | -74.2
91 | CC(N)Cc1ccccc1Sc1ccccc1 (configuration not stated) | 78.3
92 | Cc1nc(CN2CCC3(C2)CN(C(=O)c2conc2C)C3)cs1 | -65.1
93 | CC(C)=CCN1C[C@@H]2CC[C@H]1CN(Cc1cc(=O)[nH]c(=O)[nH]1)C2 | 4.88
94 | CC(C)(C)c1cn(C[C@H]2CC3CCN2C[C@@H]3C(=O)N2CCOCC2)nn1 (some centres not stated) | -111
95 | CCCN1CC[C@@H]2OC[C@H](C(=O)Nc3cccnc3)C[C@@H]2C1 | -131
96 | c1cncc(-c2ccc3c(c2)CCC32CCN(Cc3ccco3)CC2)c1 | 73.9
97 | COc1cccc(CC(C)NCC(=O)Nc2ccccc2C)c1 (configuration not stated) | -75
98 | Cc1nc(C)c(CC(=O)N2C[C@H]3CC[C@@H](C2)N(CC2CC2)C3)s1 | -79.3
99 | c1cc(CN2CCO[C@@H]3CNC[C@@H]32)cs1 | -38.5
100 | CCS(=O)(=O)N1CCC2(C1)C(=O)N(C)CCN2Cc1ccncc1 (configuration not stated) | -177
101 | c1cnc(N2CCO[C@H]3CN(CC4CCOCC4)C[C@H]32)nc1 | -125
102 | CC(Cc1cccc(F)c1)NCc1cnc(N2CCN(C)CC2)nc1 (configuration not stated) | 67.6
